Screens as filed in PubChem.
In the library only some 2.2% were active in any assay of this set; here they are far more common.
Ba/F3 V617F tox – reduce viability of Ba/F3 cells dependent on JAK2V617F | Ba/F3 EpoR-JAK2V617F viability, ATP luminescence | inhibition, % at 5.6 µM | 220,000 compounds, 1.1% hits;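 active = inhibition above the campaign mean plus 3 SD over all tested compounds, cut at about 24% in these data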;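 note: cytokine-independent growth of Ba/F3 cells driven by EpoR plus mutant JAK2; 0% = DMSO-treated cells and 100% = JAK inhibitor I control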
BaF3 tox – parental Ba/F3 viability inhibition as JAK2V617F counter-screen; inhibition, % at 5.6 µM; 220,000 compounds, 1.1% hits; CellTiter-Glo ATP luminescence;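 active = inhibition above a per-campaign cutoff, the mean inhibition of all tested compounds plus 3 SD, cut at about 27% in these data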;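 note: 0% = DMSO wells and 100% = JAK Inhibitor I control wells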
IEC-6 tox – counter-screen for KLF5 inhibitors: cytotoxicity in IEC-6 cells; IEC-6 cytotoxicity, luminescence viability; inhibition, % at 5 µM; 290,000 compounds, 0.78% hits; AID 1825;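 note: 0% = plate median of test compound wells and 100% = cytotoxic reference compound wells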
APP 5UTR inh – APP translation inhibition; SH-SY5Y APP 5'UTR-luciferase reporter, luminescence; inhibition, % at 2 µM; 190,000 compounds, 0.82% hits; AID 1285;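 active = inhibition above a set limit, derived from the sample mean plus 3 SD, cut at about 45% in these data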
aSyn 5UTR inh – 5' untranslated region of α-synuclein, MLPCN primary screen. alpha-synuclein 5'UTR reporter, inhibitor activity. inhibition, % (tested at 7.5 µM). 300,000 compounds, 0.82% hits; in the data active = inhibition above about 60%;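 note: H4 neuroglioblastoma cells stably carrying SNCA 5'UTR luciferase fusion; 0% = DMSO wells and 100% = positive control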
KLF5 inh – kruppel-like factor 5 inhibition. DLD-1 KLF5 promoter-luciferase reporter, luminescence. inhibition, % at 5 µM. 290,000 compounds, 0.23% hits;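 active = inhibition above a per-plate limit of that plate's mean compound inhibition plus 3 SD, cut at about 60% in these data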;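 note: 0% = DMSO wells and 100% = LY294002 at 200 µM; higher means less KLF5 promoter-driven luciferase light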
IEC-6 cytotox cf – IEC-6 cytotoxicity, confirmation assay | shares compounds with IEC-6 tox | IEC-6 rat intestinal epithelial viability, luminescence | inhibition, % at 5 µM | 1,900 compounds, 63% hits | AID 1907;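 note: 0% = vehicle and 100% = reference cytotoxic drug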
An asterisk follows results filed as active; i = inactive; x = not tested or not shown. Cut-off read from the data, not from the text of the source, unless noted: active = inhibition above about 22%; inactive = the rest.

SMILES	Ba/F3 V617F tox	BaF3 tox	IEC-6 tox	APP 5UTR inh	aSyn 5UTR inh	KLF5 inh	IEC-6 cytotox cf
COc1ccc(-c2c(C)nn3c(N4CCC(C(=O)NCCN(C)C)CC4)cc(C)nc23)cc1OC	0	3	-5	21	-15	7	x
CC(C)(C)c1ccc(-n2nc(C#N)c(Cl)cc2=O)cc1	15	-11	52*	94*	-25	11	11
Cc1cc(C)cc(NC(=O)CCc2c(C)nn(-c3ccc(N4CCOCC4)nn3)c2C)c1	x	x	-2	x	-15	-70	x
O=[N+]([O-])c1cc(Br)c(Nc2ccccc2)c([N+](=O)[O-])c1	x	x	22*	x	33	37	0
COc1ccc(CNS(=O)(=O)c2cc3c4c(c2)C(C)C(=O)N4CCC3)cc1 (configuration not stated)	x	x	5	x	-5	0	x
O=C(Nc1ccc(S(=O)(=O)Nc2ccccc2F)cc1)N1CCCCC1	x	x	2	x	17	-24	x
Cc1cccc(COC(=O)Nc2ccc(NC(=O)c3ccccc3Cl)cc2)c1	x	x	4	x	18	-7	x
CC(=O)Nc1ccc(NC(=O)c2nc(S(=O)(=O)Cc3cccc(C)c3)ncc2Cl)cc1	x	x	36*	x	44	34	16
Cc1c(C(=O)NC(=S)Nc2ccc(N3CCOCC3)cc2)cccc1[N+](=O)[O-]	4	2	-2	2	-31	3	x
Cc1ccc(-c2cc(C(=O)N/N=C/c3c[nH]c4ccccc34)[nH]n2)cc1	57*	58*	43*	76*	78*	14	52*
CCN(CC)S(=O)(=O)c1cccc(-c2n[nH]c(=S)n2/N=C/c2ccc(OC)cc2)c1	3	10	-1	-1	36	-31	x
Cc1ccc(NC(=O)[C@H](Cc2c[nH]c3ccccc23)NC(=O)[C@@H]2Cc3ccccc3CN2)c(C)c1	x	x	32*	x	23	52	6
Cn1ncc(Br)c1C(=O)Nc1c(F)c(F)cc(F)c1F	-2	1	0	3	13	-27	x
c1ccc(C2=Nn3c(nnc3-c3ccncc3)SC2)cc1	5	1	-5	18	25	-1	x
Cc1ccc(Nc2nc(N3CCOCC3)nc(N3CCOCC3)n2)cc1C	x	x	84*	x	-1	-6	88*
O=C(c1cc(NC(=O)C23CC4CC(CC(C4)C2)C3)cc(NC(=O)C23CC4CC(CC(C4)C2)C3)c1)N1CCCCC1	0	3	37*	-5	55	5	30*
CCOC(=O)c1ccc(NC(=O)CSc2nc(=O)n(CCN3CCOCC3)c3c2CCC3)cc1	x	x	x	x	1	x	x
Cc1ccc(NC(=O)C2c3ccccc3Oc3ccccc32)nc1	1	13	46*	11	27	-14	41*
COc1c(OC)c(O)c2c(=O)cc(-c3c(O)cccc3O)oc2c1OC	3	37*	23*	10	-64	-5	3
COc1ccc(C(=O)c2ccc(N3CCN(C(=O)c4ccc(F)cc4)CC3)c(F)c2)cc1Br	2	4	3	-6	22	10	x
CCOC(=O)C(NC(=O)Nc1ccc(Cl)cn1)(Oc1ccc(F)cc1)C(F)(F)F (configuration not stated)	7	12	25*	-7	-52	-3	-4
O=C(c1c[nH]c2ccccc12)C(Cl)c1ccccc1 (configuration not stated)	x	x	33*	x	-11	18	13
Cc1ccccc1NS(=O)(=O)c1ccc(NS(=O)(=O)c2cccs2)cc1	x	x	-3	x	-14	-21	x
CCc1nc2ccccc2c(C(=O)OCC(=O)C(C)(C)C)c1C	3	6	24*	-13	0	-15	-3
COc1cc(/C=N/NC(=S)NC2CC3C=CC2C3)cc(OC)c1OC (configuration not stated)	4	-6	28*	x	10	-21	2
SMILES	Ba/F3 V617F tox	BaF3 tox	IEC-6 tox	APP 5UTR inh	aSyn 5UTR inh	KLF5 inh	IEC-6 cytotox cf
CC1CN(c2ccc([N+](=O)[O-])c(NCCOc3ccccc3)c2)CC(C)N1 (configuration not stated)	x	x	5	x	-21	-35	x
COc1ccc2oc(-c3ccccc3[N+](=O)[O-])cc(=O)c2c1	65*	53*	44*	2	7	-28	48*
O=C(Nc1ccc(F)cc1)c1nc(S(=O)(=O)Cc2ccccc2)ncc1Cl	x	x	91*	x	67*	18	12
Cc1ccccc1NC(=S)Nc1cccc2cnccc12	2	6	44*	-11	23	6	-1
CC(=O)Nc1ccc(NC2=C/C(=N/S(=O)(=O)c3cccs3)c3ccccc3C2=O)cc1	3	3	43*	35	83*	-32	4
O=C(C#Cc1ccccc1)c1ccco1	x	x	101*	x	-141	54	28*
CCc1ccc(C(=O)C(C)OC(=O)Cc2n[nH]c(=O)c3ccccc23)cc1 (configuration not stated)	x	x	25*	x	-44	16	9
